Inconclusive results are not listed. A call without a number means that no potency is given here. Calls of active or inactive are those of the source. Calls follow the shape of the dose curve; as a rule, active = well fitted inhibition curve with a large enough effect; inconclusive = small, poorly fitted or top-dose-only effect; inactive = no such curve, though single readings can be large or run the other way.

The test system of the experiment is Zika virus NS2B-NS3 protease (unlinked complex). The experiment in a line: Primary screen GU Rhodamine qHTS for Zika virus inhibitors: Unlinked NS2B-NS3 protease assay (AID 1347159). Also: nearly all actives have a fitted effect of over 60% in size. Conditions: Recombinant ZIKV NS2B-NS3 protease, Rhodamine110 substrate fluorescence; series mostly up to 107 µM. The procedure, abridged: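 A qHTS format was used, with compound concentrations ranging up to 114 microM. Each compound was preincubated with 25 nM NS2B-NS3 protease, and the substrate was then added at 1.5 microM. Curves were fitted with a 4-parameter Hill model.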
Background: Quantitative high-throughput screening tests each substance at several concentrations.
As to `O=C(O)c1cccc(C(=O)CCC2OC(n3cnc4c(=O)[nH]cnc43)C(O)C2O)c1` (configuration not stated), the Potency entry is “inactive”.

Turning to `C[C@@H]1C[C@@H](O)[C@@]23CO[C@]2(CO)CCC[C@@H]3[C@@]12C[C@@H](c1ccoc1)OC2=O`, the Potency result is “inactive”.

For `C=CC(C)(O)C1CC2C3(C)CCCC(C)(C)C3C(O)C(O)C2(C)O1` (configuration not stated), the Potency result is “inactive”.

For `CC(=O)O[C@H]1[C@H](OC(=O)C(C)C)[C@]2(C)OC3(CC[C@]2(C)[C@H]2CCC[C@]4(CO4)[C@]12C)COC(=O)C3` (some centres not stated), the Potency result is “inactive”.

Turning to `C/C=C1/C[N+](C)([O-])C2Cc3c([nH]c4ccccc34)C(=O)CC1C2C(=O)OC` (configuration not stated), the Potency entry is “inactive”.

On to `CC12CC34CC(O)C5C(CO)(CO)CC(=O)CC5(C)C3CC1C2C4` (configuration not stated), for which the Potency result is “inactive”.

Take `CCC1OC(=O)C(C)CC(C)C(=O)/C(C)=C/C(C)C(=O)/C=C/C1(C)O` (configuration not stated): the Potency result was “inactive”.

As for `O=C(O)c1cc(C(F)(F)F)ccc1N1CC[C@H](OCc2ccccn2)C1`, the Potency result was “inactive”.

In the case of `C=C(CCO)C(=O)OCC1OCC(OC(=O)C(=C)CCO[C@@H]2O[C@H](CO)[C@@H](O)[C@H](O)[C@H]2O)C(O)C1O` (some centres not stated), the Potency entry is “inactive”.

Take `CC(=O)OC(C)C(C)(O)C(=O)O[C@@H]1CC[C@]2(C)CC(=O)C(=C(C)C)C[C@H]2[C@]1(C)OC(C)=O` (some centres not stated): the Potency result was “inactive”.

On to `CC(=O)c1ccc(O[C@@H]2O[C@H](CO[C@@H]3OC[C@@H](O)[C@H](O)[C@H]3O)[C@@H](O)[C@H](O)[C@H]2O)cc1`, for which the Potency entry was “inactive”.

For `CC1(C)CC[C@]2(C(=O)O[C@@H]3O[C@H](CO)[C@@H](O)[C@H](O)[C@H]3O)CC[C@]3(C)C(=CCC4[C@@]5(C)CC[C@H](OC6OC(C(=O)O)C(OC7OC(CO)C(O)C(O)C7O)C(O)C6O)C(C)(C)C5CC[C@]43C)C2C1` (some centres not stated), the Potency result was “inactive”.

Values taken from PubChem BioAssay (NCATS).
